This is an account of results in PubChem BioAssay (Tox21).

Results filed as inconclusive are left out. Unmarked numbers belong to inactive results. Active and inactive are the calls of the source. Calls follow the shape of the full dose curve.
% is scaled to controls: 0 for no effect and ±100 for the full control effect; potency is read from the fitted curve at half-maximal effect.

Sequence of Peroxisome proliferator-activated receptor gamma (Homo sapiens) (P37231 whole entry, looked up): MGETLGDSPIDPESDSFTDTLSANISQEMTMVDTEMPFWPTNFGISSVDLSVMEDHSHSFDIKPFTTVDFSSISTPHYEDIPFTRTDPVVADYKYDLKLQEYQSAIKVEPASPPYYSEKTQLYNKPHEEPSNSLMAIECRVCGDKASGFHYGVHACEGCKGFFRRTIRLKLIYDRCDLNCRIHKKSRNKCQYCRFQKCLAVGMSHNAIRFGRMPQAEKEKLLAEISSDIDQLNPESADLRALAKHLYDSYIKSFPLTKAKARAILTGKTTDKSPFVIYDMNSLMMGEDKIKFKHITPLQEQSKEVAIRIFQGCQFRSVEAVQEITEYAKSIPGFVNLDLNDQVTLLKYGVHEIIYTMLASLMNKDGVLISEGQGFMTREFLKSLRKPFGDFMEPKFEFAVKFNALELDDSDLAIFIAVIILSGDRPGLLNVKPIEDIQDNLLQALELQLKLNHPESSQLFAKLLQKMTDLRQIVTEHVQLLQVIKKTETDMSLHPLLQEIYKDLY

In the test the target is Peroxisome proliferator-activated receptor gamma (Homo sapiens) (UniProt P37231). The experiment in a line: qHTS assay to identify small molecule antagonists of the peroxisome proliferator-activated receptor gamma (PPARg) signaling pathway (AID 743191). Also: nearly all actives have a fitted effect of over 30% in size. The settings on record: HEK293H PPARg-UAS-bla, beta-lactamase ratio, antagonist, 17 h; series mostly up to 62.6 µM; ratio activity, negative = inhibition: at the top concentration. In a few lines:
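GeneBLAzer PPARg UAS-bla HEK293H cells carrying a UAS-driven beta-lactamase reporter were plated at 3000 cells/well, preincubated 5 h at 37C, then given compound for 17 h at 37C; LiveBLAzer B/G FRET substrate was read after 1 h at room temperature.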
In the case of `CN1CCN(N)CC1`, the “ratio activity, negative = inhibition” value was 6.01%.
Turning to `COC(=O)N[C@H](C(=O)N[C@@H](Cc1ccccc1)[C@@H](O)CN(Cc1ccc(-c2ccccn2)cc1)NC(=O)[C@@H](NC(=O)OC)C(C)(C)C)C(C)(C)C`, the “ratio activity, negative = inhibition” value is -13.3%.
Still for that read-out and setting: the figure for `O=Cc1ccc(O)c(O)c1O` is 4.34%.
Consider `CC1=NN(c2cc(Cl)c(S(=O)(=O)O)cc2Cl)C(=O)C1N=Nc1ccc(S(=O)(=O)O)cc1` (stereo not drawn), for which the “ratio activity, negative = inhibition” value is -11.6%.
Consider `COC(=O)/C=C(/C)N`, for which the “ratio activity, negative = inhibition” value was 7.01%.
Same read-out and setting: for `NC(=O)NS(=O)(=O)c1ccc(Cl)cc1` the value was 5.51%; for `CC[C@H]1CC[C@H](NCc2cc3c(cc2OC)[C@H]2C[C@H]2C(=O)N3C)[C@H](c2ccccc2)N1`, -22.9%.
Regarding `CC(C)C(=O)OCC(C)(C)C(O)C(C)C` (stereo not drawn), the “ratio activity, negative = inhibition” value is -2.2% [at 81.1 µM].
`Cc1nc(N)nc(N)c1-c1ccc(Cl)c(Cl)c1`: the Potency is 1880 nM (active).
In the case of `CCCC1CCC(=O)O1` (stereo not drawn), the “ratio activity, negative = inhibition” value was 4.67%.
Still for that read-out and setting: the figure for `O=C(CCCl)NCc1ccccc1` is -1.37%.
For the compound `CCCCCCOc1ccc(N)cc1`, the “ratio activity, negative = inhibition” value is -25%.
For `C/C(=N\O)[C@@H](C)NCC(C)(C)CN[C@H](C)/C(C)=N/O`, the “ratio activity, negative = inhibition” value is -0.895%.
Still for that read-out and setting: the figure for `Cc1c[nH]c(=S)[nH]c1=O` is -4.23%.
Still for that read-out and setting: the figure for `CC(Oc1c(Cl)cccc1Cl)C1=NCCN1` (stereo not drawn) is -0.185%; for `CC(=O)O[C@H]1CC[C@@]2(C)C(=CC[C@@H]3[C@@H]2CC[C@]2(C)C(C(C)=O)=CC[C@@H]32)C1` it is -2.32%.
Regarding `Cc1cc2c(s1)Nc1ccccc1N=C2N1CCN(C)CC1`, the “ratio activity, negative = inhibition” value was -18.3%.
On the same count and under the same terms, for `CCN(CC)CCOc1ccc(Cc2ccccc2)cc1` the value was 2.95%.
